Read-out in experiment [1]: Tissue plasminogen activator (tPA), PLAT (gene 5327)
Nature of the experiment: BSK_BE3C_tPA: BioMAP Diversity Plus: BE3C Assay for Tissue plasminogen activator (tPA) Biomarker Activity (AID 2283041).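 As to outcome: tPA level quantified by ELISA one day after compound addition.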 Particulars: primary human bronchial epithelial cells; actives raise or lower the signal. Summed up: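 Human primary bronchial epithelial cells were dosed with chemical and tPA biomarker levels measured by ELISA 24 hours later. Activity was fitted bidirectionally against DMSO as negative control and baseline.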

Read-out in experiment [2]: Interleukin-8 (IL8), CXCL8 (gene 3576)
The experiment in a line: BSK_CASM3C_IL8: BioMAP Diversity Plus: CASM3C Assay for Interleukin-8 (IL8) Biomarker Activity (AID 2283042).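 Also: IL-8 protein level quantified by ELISA.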 The conditions noted are these: primary human coronary artery smooth muscle cells; actives raise or lower the signal.

Read-out in experiment [3]: Human Leukocyte Antigen - DR isotype (HLADR), HLA-DRA (gene 3122)
Nature of the experiment: BSK_CASM3C_HLADR: BioMAP Diversity Plus: CASM3C Assay for Human Leukocyte Antigen - DR isotype (HLADR) Biomarker Activity (AID 2283043).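 Also: cell-surface HLA-DR protein level quantified by ELISA.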 Particulars: primary human coronary artery smooth muscle cells; actives raise or lower the signal.

Read-out in experiment [4]: Macrophage colony-stimulating factor (MCSF), CSF1 (gene 1435)
Nature of the experiment: BSK_CASM3C_MCSF: BioMAP Diversity Plus: CASM3C Assay for Macrophage colony-stimulating factor (MCSF) Biomarker Activity (AID 2283044).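 Also: M-CSF protein amount quantified by ELISA after 24 h exposure.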 The conditions noted are these: primary human coronary artery smooth muscle cells; actives raise or lower the signal.

Read-out in experiment [5]: Low-density lipoprotein receptor (LDLR), LDLR (gene 3949)
The experiment in a line: BSK_CASM3C_LDLR: BioMAP Diversity Plus: CASM3C Assay for Low-density lipoprotein receptor (LDLR) Biomarker Activity (AID 2283045).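 Also: LDLR protein level on the cell surface quantified by ELISA.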 Particulars: primary human coronary artery smooth muscle cells; actives raise or lower the signal.

Read-out in experiment [6]: Monocyte Chemoattractant Protein-1 (MCP1), CCL2 (gene 6347)
The experiment in a line: BSK_CASM3C_MCP1: BioMAP Diversity Plus: CASM3C Assay for Monocyte Chemoattractant Protein-1 (MCP1) Biomarker Activity (AID 2283046).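 Also: MCP-1 level quantified by ELISA 24 h after dosing.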 Particulars: primary human coronary artery smooth muscle cells; actives raise or lower the signal.

Experiment [7] can be described thus: BSK_CASM3C_Proliferation: Cell Proliferation Assessment in the BioMAP Diversity Plus: CASM3C Assay (AID 2283047).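 Also: sulforhodamine B total protein stain as relative cell number at 560 nm; sub-confluent cells exposed 48 h before staining; fitted both ways against DMSO so gain or loss of cell number.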 Particulars: primary human coronary artery smooth muscle cells.
Read-out in experiment [8]: Monokine induced gamma interferon (MIG), CXCL9 (gene 4283)
The experiment in a line: BSK_CASM3C_MIG: BioMAP Diversity Plus: CASM3C Assay for Monokine induced gamma interferon (MIG) Biomarker Activity (AID 2283048).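 Also: MIG protein level measured by ELISA.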 Particulars: primary human coronary artery smooth muscle cells; actives raise or lower the signal.

Read-out in experiment [9]: serum amyloid A (SAA), SAA1 (gene 6288)
Nature of the experiment: BSK_CASM3C_SAA: BioMAP Diversity Plus: CASM3C Assay for serum amyloid A (SAA) Biomarker Activity (AID 2283049).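 Also: SAA protein level quantified by ELISA.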 Particulars: primary human coronary artery smooth muscle cells; actives raise or lower the signal.

A short description of experiment [10]: BSK_CASM3C_SRB: Viability Assessment in the BioMAP Diversity Plus: CASM3C Assay (AID 2283050).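 Also: total protein by SRB staining as cytotoxicity measure in parallel cultures.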 Particulars: primary human coronary artery smooth muscle cells.
Read-out in experiment [11]: Thrombomodulin, THBD (gene 7056)
Nature of the experiment: BSK_CASM3C_Thrombomodulin: BioMAP Diversity Plus: CASM3C Assay for Thrombomodulin Biomarker Activity (AID 2283051).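 Also: thrombomodulin protein level measured by ELISA 24 h after dosing.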 Particulars: primary human coronary artery smooth muscle cells; actives raise or lower the signal.

Read-out in experiment [12]: Tissue Factor, F3 (gene 2152)
Nature of the experiment: BSK_CASM3C_TissueFactor: BioMAP Diversity Plus: CASM3C Assay for Tissue Factor Biomarker Activity (AID 2283052).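 Also: cell surface tissue factor protein level read by ELISA.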 Particulars: primary human coronary artery smooth muscle cells; actives raise or lower the signal.

Read-out in experiment [13]: Interferon-gamma inducible Protein 10 (IP10), CXCL10 (gene 3627)
Nature of the experiment: BSK_hDFCGF_IP10: BioMAP Diversity Plus: hDFCGF Assay for Interferon-gamma inducible Protein 10 (IP10) Biomarker Activity (AID 2283053). Particulars: primary human foreskin fibroblasts; actives raise or lower the signal. Put shortly: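 Human foreskin fibroblast primary cells (hDFCGF system) were dosed with chemical and assayed at 24 h; IP-10 measured by ELISA. Activity fitted bidirectionally relative to DMSO negative control as baseline.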

Read-out in experiment [14]: Urokinase-type plasminogen activator receptor (uPAR), PLAUR (gene 5329)
Nature of the experiment: BSK_CASM3C_uPAR: BioMAP Diversity Plus: CASM3C Assay for Urokinase-type plasminogen activator receptor (uPAR) Biomarker Activity (AID 2283054).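 Also: cell-surface uPAR protein level quantified by ELISA.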 The conditions noted are these: primary human coronary artery smooth muscle cells; actives raise or lower the signal.

Read-out in experiment [15]: Vascular cell adhesion molecule 1 (VCAM1), VCAM1 (gene 7412)
The experiment in a line: BSK_CASM3C_VCAM1: BioMAP Diversity Plus: CASM3C Assay for Vascular cell adhesion molecule 1 (VCAM1) Biomarker Activity (AID 2283055).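 Also: VCAM-1 protein level quantified by ELISA on the cells.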 Particulars: primary human coronary artery smooth muscle cells; actives raise or lower the signal.

Read-out in experiment [16]: Collagen III, COL3A1 (gene 1281)
Nature of the experiment: BSK_hDFCGF_CollagenIII: BioMAP Diversity Plus: hDFCGF Assay for Collagen III Biomarker Activity (AID 2283056). Particulars: primary human foreskin fibroblasts; actives raise or lower the signal. Summed up:
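Response relative to DMSO, fitted in both directions, reflects ELISA-measured collagen III in human primary skin fibroblasts 24 h after compound addition.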

Read-out in experiment [17]: Epidermal growth factor receptor (EGFR), EGFR (gene 1956)
Nature of the experiment: BSK_hDFCGF_EGFR: BioMAP Diversity Plus: hDFCGF Assay for Epidermal growth factor receptor (EGFR) Biomarker Activity (AID 2283057). Particulars: primary human foreskin fibroblasts; actives raise or lower the signal. Summed up:
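Primary human foreskin fibroblasts were exposed to compound for 24 h, after which cell-surface EGFR was quantified by ELISA. Activity was fitted bidirectionally against the DMSO negative control as baseline.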

Read-out in experiment [18]: Interleukin-8 (IL8), CXCL8 (gene 3576)
The experiment in a line: BSK_hDFCGF_IL8: BioMAP Diversity Plus: hDFCGF Assay for Interleukin-8 (IL8) Biomarker Activity (AID 2283058). The conditions noted are these: primary human foreskin fibroblasts; actives raise or lower the signal. Summed up: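 Fibroblast monolayers (human foreskin, hDFCGF) received test chemical for 24 h before ELISA detection of IL-8; either increases or decreases relative to DMSO count as activity.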

Experiment [19] can be described thus: BSK_hDFCGF_Proliferation: Cell Proliferation Assessment in the BioMAP Diversity Plus: hDFCGF Assay (AID 2283059).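 Also: curves fitted for both rise and fall of signal versus DMSO baseline.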 Particulars: primary human foreskin fibroblasts. Put shortly: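 Total protein read at 560 nm after 0.1% SRB staining of TCA-fixed human skin fibroblasts, […]. Activity is fitted in both directions relative to DMSO as baseline.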

Read-out in experiment [20]: Macrophage colony-stimulating factor (MCSF), CSF1 (gene 1435)
The experiment in a line: BSK_hDFCGF_MCSF: BioMAP Diversity Plus: hDFCGF Assay for Macrophage colony-stimulating factor (MCSF) Biomarker Activity (AID 2283060). The conditions noted are these: primary human foreskin fibroblasts; actives raise or lower the signal. Put shortly:
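fibroblasts (human foreskin, primary), 24 h post-dose; M-CSF by ELISA; bidirectional fit, DMSO = baseline.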

SMILES strings stand for the structures. “And” between values parts separate entries of the source, which are not always exact repeats. Identical values can stand only once. A structure can be active in one record and inactive in another. The source made the active and inactive calls. The calls were made as follows: active = hit-call score of the fitted dose curve at least 0.9, where 1 is the maximum; inactive = score below 0.9.

As usually defined, the AC50 is the concentration at which the activity in the assay is half-maximal.

Take `O=C(O)C(F)(F)C(F)(F)C(F)(F)C(F)(F)C(F)(F)C(F)(F)C(F)(F)C(F)(F)F`: the AC50 in experiment [1] is 20 µM (active) and 23.6 µM (active) and 21.6 µM (active); in [12], 7.84 µM (active); in [13], 32.4 µM (active) and 43.4 µM (active); in experiment [16] it was 7.13 µM (active); in experiment [19] it was 34.2 µM (active) and 20.8 µM (active) and 46.7 µM (active). In addition, the outcome in experiment [2], in experiment [3], in experiment [4], in experiment [5], in experiment [6] and in experiment [7] was inactive. In addition, the outcome in experiment [8], in [9], in experiment [10], in experiment [11], in experiment [12] and in experiment [13] was inactive. Also, the outcome in [14], in [15], in experiment [16], in experiment [17], in experiment [18] and in [20] was inactive.

As for `CO/C=C(/C(=O)OC)c1ccccc1COc1cccc(C(F)(F)F)n1`, the outcome in experiment [1], in experiment [3], in experiment [4], in experiment [5], in [6] and in experiment [8] was inactive. Also, the result in experiment [9], in experiment [10], in [11], in experiment [12], in [13] and in [14] was inactive. Besides, the result in experiment [15], in experiment [17] and in experiment [18] was inactive. For the same compound, the AC50 in [2] was 3.94 µM (active); in experiment [7] it was 5.66 µM (active); in experiment [16] it was 1.75 µM (active); in experiment [19], 4.78 µM (active); in [20], 7.27 µM (active).

As for `COc1ccc(O)c(C(C)(C)C)c1`, the result in experiment [1], in experiment [2], in experiment [3], in [4], in [5] and in [6] was inactive. Also, the outcome in experiment [7], in [8], in [9], in experiment [10], in [11] and in experiment [12] was inactive. Also, the result in experiment [13], in experiment [14], in experiment [15], in experiment [16], in [17] and in [18] was inactive. Besides, the result in experiment [19] and in [20] was inactive. The AC50 is 5.43 µM (active) in experiment [2]; 3.97 µM (active) in [8]; 3.97 µM (active) and 8.37 µM (active) in experiment [16].

Turning to `O=C(O)C(F)(F)C(F)(F)C(F)(F)C(F)(F)C(F)(F)C(F)(F)C(F)(F)C(F)(F)C(F)(F)F`, the AC50 is 14.9 µM (active) and 14.1 µM (active) and 14.5 µM (active) in experiment [1]; 28.5 µM (active) and 29.1 µM (active) and 32.8 µM (active) in experiment [13]; 41.3 µM (active) and 30 µM (active) in [15]; 29.7 µM (active) and 30 µM (active) in experiment [16]; 7.6 µM (active) in [17]; 36.9 µM (active) and 57.3 µM (active) and 55.1 µM (active) in experiment [18]. Further, the AC50 in experiment [19] is 13.5 µM (active) and 16.5 µM (active) and 17.1 µM (active); in experiment [20], 30.4 µM (active) and 21.9 µM (active) and 21.6 µM (active). Further, the result in [2], in experiment [3], in [4], in [5], in experiment [6] and in experiment [7] was inactive. Further, the outcome in [8], in experiment [9], in experiment [10], in experiment [11], in experiment [12] and in [14] was inactive. Also, the outcome in experiment [15] and in experiment [17] was inactive.

As for `c1ccc(-c2ccccc2)cc1`, the outcome in [1], in experiment [2], in experiment [3], in [4], in experiment [5] and in experiment [6] was inactive. Further, the result in experiment [7], in experiment [8], in experiment [9], in [10], in experiment [11] and in experiment [12] was inactive. The result in experiment [13], in [14], in [15], in experiment [16], in experiment [17] and in experiment [18] was inactive. In addition, the outcome in experiment [19] and in experiment [20] was inactive.

(Values after PubChem BioAssay (EPA / NIEHS).)
